Source: PubChem BioAssay (Tox21)
Inconclusive results are not listed. Entries that show only a call come without a potency. Unmarked numbers belong to inactive results. The source made the active and inactive calls. Unless noted, calls follow the shape of the dose curve; as a rule, active = well fitted curve in the direction sought with a large enough effect in the repeat runs; inconclusive = weak or mixed curves; inactive = no such curve, though single readings can be large; an effect the other way counts as inactive or inconclusive.

Assays:
[1] = qHTS assay to identify aromatase inhibitors - cell viability counter screen (AID 743084);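 also: cells stimulated with testosterone during compound exposure; nearly all actives have a fitted effect of over 55% in size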
[2] = target: Aryl hydrocarbon receptor (Homo sapiens) (UniProt P35869); experiment: qHTS assay to identify small molecule that activate the aryl hydrocarbon receptor (AhR) signaling pathway (AID 743085); also: nearly all actives have a fitted effect of over 15% in size; also: potency is read from the fitted curve at half-maximal effect;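 as to activation: HG2L7.5c1 human HepG2 liver cells with stably integrated DRE-driven firefly reporter; series mostly up to about 70 µM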
Aryl hydrocarbon receptor (Homo sapiens), sequence (P35869 whole entry, looked up): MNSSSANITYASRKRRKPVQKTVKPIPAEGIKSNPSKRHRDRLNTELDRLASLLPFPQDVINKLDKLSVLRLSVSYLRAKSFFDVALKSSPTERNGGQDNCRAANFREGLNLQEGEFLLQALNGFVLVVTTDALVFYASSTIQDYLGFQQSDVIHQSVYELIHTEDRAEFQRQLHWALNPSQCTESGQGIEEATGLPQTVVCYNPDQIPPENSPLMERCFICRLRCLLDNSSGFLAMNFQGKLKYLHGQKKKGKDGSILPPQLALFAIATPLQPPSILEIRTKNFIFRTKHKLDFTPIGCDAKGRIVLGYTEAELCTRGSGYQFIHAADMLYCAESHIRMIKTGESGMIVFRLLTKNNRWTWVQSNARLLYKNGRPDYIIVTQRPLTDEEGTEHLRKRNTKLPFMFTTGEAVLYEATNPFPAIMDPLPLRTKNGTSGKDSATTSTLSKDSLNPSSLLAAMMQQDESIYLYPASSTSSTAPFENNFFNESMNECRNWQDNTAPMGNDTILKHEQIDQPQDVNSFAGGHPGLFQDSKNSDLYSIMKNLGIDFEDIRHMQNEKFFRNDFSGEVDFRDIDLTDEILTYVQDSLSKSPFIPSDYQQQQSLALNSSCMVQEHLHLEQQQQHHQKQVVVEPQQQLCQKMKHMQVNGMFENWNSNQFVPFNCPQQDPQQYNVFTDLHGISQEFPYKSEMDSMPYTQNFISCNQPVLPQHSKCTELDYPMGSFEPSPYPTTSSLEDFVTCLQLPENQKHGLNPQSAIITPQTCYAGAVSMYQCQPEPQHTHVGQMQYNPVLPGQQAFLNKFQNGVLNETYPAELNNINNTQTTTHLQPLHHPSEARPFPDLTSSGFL
In short: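 Luminescence read-out: ONE-Glo reagent, 30 min at room temperature, in HG2L7.5c1 HepG2 reporter cells treated 24 h at 37C. Viability was measured beforehand by CellTiter-Fluor fluorescence after 30 min at 37C.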

[3] = qHTS assay to identify small molecule that activate the aryl hydrocarbon receptor (AhR) signaling pathway - cell viability counter screen (AID 743086);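 also: HepG2 liver cells carrying the AhR DRE luciferase reporter; series mostly up to about 70 µM; nearly all actives have a fitted effect of over 45% in size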
In short: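 HepG2-AhR-luc (HG2L7.5c1) cells, 4000/well, were preincubated 5 h at 37C, exposed to compound in qHTS format for 24 hr at 37C, then given CellTiter-Fluor for 30 min; viability was read as fluorescence in the reporter wells.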

[4] = target: Peroxisome proliferator-activated receptor gamma (Homo sapiens) (UniProt P37231); experiment: qHTS assay to identify small molecule agonists of the peroxisome proliferator-activated receptor gamma (PPARg) signaling pathway (AID 743094; active = well fitted activation curve with a large enough effect in the signal ratio in the repeat runs, not every such curve was filed as active; the % refers to the signal ratio)
Peroxisome proliferator-activated receptor gamma (Homo sapiens), sequence (P37231 whole entry, looked up): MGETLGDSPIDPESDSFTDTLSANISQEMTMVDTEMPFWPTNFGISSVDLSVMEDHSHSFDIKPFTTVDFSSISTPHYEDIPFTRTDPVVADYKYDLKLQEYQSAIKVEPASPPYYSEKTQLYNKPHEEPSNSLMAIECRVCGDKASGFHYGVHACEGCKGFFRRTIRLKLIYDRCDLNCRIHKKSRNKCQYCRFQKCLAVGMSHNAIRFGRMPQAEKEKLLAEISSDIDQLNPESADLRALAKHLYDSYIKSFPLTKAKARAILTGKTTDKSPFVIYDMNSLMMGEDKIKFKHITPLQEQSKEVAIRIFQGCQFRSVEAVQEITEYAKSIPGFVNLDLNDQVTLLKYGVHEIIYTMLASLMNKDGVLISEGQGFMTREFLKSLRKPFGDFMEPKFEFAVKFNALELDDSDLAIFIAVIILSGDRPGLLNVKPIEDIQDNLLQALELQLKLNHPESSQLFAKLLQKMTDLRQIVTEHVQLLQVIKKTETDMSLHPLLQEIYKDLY
In short: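 Compounds dissolved in DMSO were added to PPARg UAS-bla HEK293H cells for 17 h at 37C, and reporter expression was quantified by fluorescence intensity after 1 h with LiveBLAzer B/G FRET substrate.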

[5] = target: Peroxisome proliferator-activated receptor gamma (Homo sapiens) (UniProt P37231); experiment: qHTS assay to identify small molecule antagonists of the peroxisome proliferator-activated receptor gamma (PPARg) signaling pathway (AID 743191; calls by dose curve; also: series mostly up to about 63 µM; nearly all actives have a fitted effect of over 30% in size)
In short: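 GeneBLAzer PPARg UAS-bla HEK293H cells carrying a UAS-driven beta-lactamase reporter were plated at 3000 cells/well, preincubated 5 h at 37C, then given compound for 17 h at 37C; LiveBLAzer B/G FRET substrate was read after 1 h at room temperature.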

[6] = qHTS assay to identify small molecule antagonists of the peroxisome proliferator-activated receptor gamma (PPARg) signaling pathway - cell viability counter screen (AID 743194); also: nearly all actives have a fitted effect of over 55% in size
In short: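 PPARg-UAS-bla HEK293H cells were plated, rested 5 h at 37 C, then treated with compounds plus rosiglitazone (50 nM final) for 17 h at 37 C; viability was then read by CellTiter-Glo luminescence after 30 min at room temperature.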

[7] = qHTS assay for small molecule agonists of the antioxidant response element (ARE) signaling pathway - cell viability counter screen (AID 743203; calls by dose curve; also: nearly all actives have a fitted effect of over 55% in size)
In short: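 Following 16 hrs of compound treatment at 37C, HepG2 cells with an ARE-controlled beta-lactamase gene were lysed with CellTiter-Glo. Luminescence was read after 30 min at room temperature.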

[8] = qHTS assay for small molecule activators of the heat shock response signaling pathway - cell viability counter screen (AID 743209); also: nearly all actives have a fitted effect of over 50% in size
In short: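 Readout: CellTiter-Glo luminescence, 30 min at room temperature. System: HSE-bla HeLa cells, 1500/well, plated overnight. Treatment: compounds in DMSO, 5 h at 37 C.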

[9] = qHTS assay for small molecule activators of the heat shock response signaling pathway (AID 743210; active = well fitted activation curve with a large enough effect in the signal ratio in the repeat runs, with a control signal flat, not every such curve was filed as active; the % refers to the signal ratio;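 also: HeLa cells with beta-lactamase reporter driven by heat shock elements; series mostly up to about 63 µM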)
In short: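 Reporter gene assay: HeLa cells stably bearing an HSE-bla construct, compound treatment 5 h at 37 C, LiveBLAzer substrate 2.5 h at RT, fluorescence intensity.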

[10] = qHTS assay to identify small molecule agonists of the peroxisome proliferator-activated receptor delta (PPARd) signaling pathway - cell viability counter screen (AID 743211); also: nearly all actives have a fitted effect of over 55% in size
In short: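 Read-out: CellTiter-Glo luminescence, 30 min RT, measured in the same wells as the beta-lactamase reporter. Cells: GeneBLAzer PPAR delta UAS-bla HEK293H, 3000 cells/well, compound exposure 17 h at 37C.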

[11] = target: Peroxisome proliferator-activated receptor delta (Homo sapiens) (UniProt Q03181); experiment: qHTS assay to identify small molecule agonists of the peroxisome proliferator-activated receptor delta (PPARd) signaling pathway (AID 743212; calls by dose curve)
Peroxisome proliferator-activated receptor delta (Homo sapiens), sequence (Q03181 whole entry, looked up): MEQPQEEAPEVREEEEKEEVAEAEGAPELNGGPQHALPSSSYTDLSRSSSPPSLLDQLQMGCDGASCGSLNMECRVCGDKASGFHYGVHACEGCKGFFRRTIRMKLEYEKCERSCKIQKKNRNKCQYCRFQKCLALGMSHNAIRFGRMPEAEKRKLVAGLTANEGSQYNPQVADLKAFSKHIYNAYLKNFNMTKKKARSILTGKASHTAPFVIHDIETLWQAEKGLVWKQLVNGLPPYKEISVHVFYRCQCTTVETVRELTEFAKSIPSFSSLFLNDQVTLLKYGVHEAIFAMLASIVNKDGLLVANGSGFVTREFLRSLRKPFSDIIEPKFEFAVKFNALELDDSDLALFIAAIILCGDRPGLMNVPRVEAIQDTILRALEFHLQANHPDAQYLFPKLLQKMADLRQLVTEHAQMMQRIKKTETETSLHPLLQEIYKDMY
In short: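 A PPARd-bla HEK293H line with beta-lactamase under an Upstream Activator Sequence is treated with compounds at 37 C. Substrate loading for 2 h at room temperature precedes the fluorescence measurement.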

[12] = qHTS assay to identify small molecule antagonists of the peroxisome proliferator-activated receptor delta (PPARd) signaling pathway - cell viability counter screen (AID 743213); also: nearly all actives have a fitted effect of over 50% in size
In short: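 PPARd-bla HEK293H cells were treated with compounds plus agonist L165041 (300 nM final) for 17 h at 37 C. Viability was then read in the same wells by CellTiter-Glo luminescence after 30 min at room temperature.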

[13] = target: Peroxisome proliferator-activated receptor delta (Homo sapiens) (UniProt Q03181); experiment: qHTS assay to identify small molecule antagonists of the peroxisome proliferator-activated receptor delta (PPARd) signaling pathway (AID 743215; active = well fitted inhibition curve with a large enough effect in the signal ratio in the repeat runs, not every such curve was filed as active; the % refers to the signal ratio;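 also: cells stimulated with agonist L165041 at 300 nM final during compound exposure; series mostly up to about 62 µM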)
In short: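 HEK293H UAS-bla, PPARd; agonist L165041 300 nM final with cpd in DMSO; 37 C 17 h; FRET substrate, RT 2 h; fluorescence intensity.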

[14] = qHTS assay to identify small molecule agonists of the farnesoid-X-receptor (FXR) signaling pathway - cell viability counter screen (AID 743218); also: nearly all actives have a fitted effect of over 45% in size
In short: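 Parallel cytotoxicity test: compound-treated (16 h, 37 C) HEK 293T FXR-bla reporter cells were lysed with CellTiter-Glo and luminescence recorded.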

[15] = target: Bile acid receptor (Homo sapiens) (UniProt Q96RI1); experiment: qHTS assay to identify small molecule agonists of the farnesoid-X-receptor (FXR) signaling pathway (AID 743220; active = well fitted activation curve with a large enough effect in the signal ratio in the repeat runs, not every such curve was filed as active; the % refers to the signal ratio)
Bile acid receptor (Homo sapiens), sequence (Q96RI1 whole entry, looked up): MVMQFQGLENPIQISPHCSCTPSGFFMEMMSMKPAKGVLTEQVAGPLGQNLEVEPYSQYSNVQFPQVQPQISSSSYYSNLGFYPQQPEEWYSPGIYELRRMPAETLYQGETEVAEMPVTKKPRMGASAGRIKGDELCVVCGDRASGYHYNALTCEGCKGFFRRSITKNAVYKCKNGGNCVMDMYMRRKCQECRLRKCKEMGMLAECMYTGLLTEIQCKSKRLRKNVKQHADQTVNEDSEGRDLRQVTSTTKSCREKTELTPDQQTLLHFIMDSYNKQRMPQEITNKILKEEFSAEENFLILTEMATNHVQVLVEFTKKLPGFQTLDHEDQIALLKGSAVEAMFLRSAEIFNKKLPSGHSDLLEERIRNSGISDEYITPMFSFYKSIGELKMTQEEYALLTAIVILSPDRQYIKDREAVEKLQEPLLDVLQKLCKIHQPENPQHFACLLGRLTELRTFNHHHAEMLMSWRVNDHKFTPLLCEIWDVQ
In short: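 Beta-lactamase reporter under UAS control in GeneBLAzer FXR HEK 293T cells (5000/well) measured with LiveBLAzer FRET substrate after 2 h at room temperature. Compound exposure lasted 16 h at 37C.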

[16] = qHTS assay to identify small molecule antagonists of the farnesoid-X-receptor (FXR) signaling pathway - cell viability counter screen (AID 743221; active = well fitted cell-killing curve with a large enough effect in the repeat runs, not every such curve was filed as active; also: nearly all actives have a fitted effect of over 50% in size)
In short: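 HEK 293T FXR-bla cells, 5 h pre-incubation; compound + CDCA 50 uM final, 16 h, 37 C; beta-lactamase FRET read first, then CellTiter-Glo luminescence, 30 min RT.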

[17] = target: Vitamin D3 receptor (Homo sapiens) (UniProt P11473); experiment: qHTS assay to identify small molecule agonists of the vitamin D receptor (VDR) signaling pathway (AID 743222; calls by dose curve)
Vitamin D3 receptor (Homo sapiens), sequence (P11473 whole entry, looked up): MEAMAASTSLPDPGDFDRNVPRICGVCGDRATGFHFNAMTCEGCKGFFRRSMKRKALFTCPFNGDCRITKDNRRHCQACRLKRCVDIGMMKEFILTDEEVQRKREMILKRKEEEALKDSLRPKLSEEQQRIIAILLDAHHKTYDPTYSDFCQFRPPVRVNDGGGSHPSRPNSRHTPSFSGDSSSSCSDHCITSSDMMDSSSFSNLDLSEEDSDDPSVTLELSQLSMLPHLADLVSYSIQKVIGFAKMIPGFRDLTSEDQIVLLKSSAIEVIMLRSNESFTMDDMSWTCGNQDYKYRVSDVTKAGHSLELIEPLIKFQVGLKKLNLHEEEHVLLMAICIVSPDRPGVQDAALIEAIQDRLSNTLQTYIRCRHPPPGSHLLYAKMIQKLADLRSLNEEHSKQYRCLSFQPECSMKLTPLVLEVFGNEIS
In short: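 In VDR-bla cells, compound-induced beta-lactamase expression is quantified by FRET substrate fluorescence. Treatment lasts 16 h at 37C; substrate develops 2 h at room temperature.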

[18] = target: Vitamin D3 receptor (Homo sapiens) (UniProt P11473); experiment: qHTS assay to identify small molecule antagonists of the vitamin D receptor (VDR) signaling pathway (AID 743223; active = well fitted inhibition curve with a large enough effect in the signal ratio in the repeat runs, not every such curve was filed as active; the % refers to the signal ratio)
In short: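 Beta-lactamase reporter read-out: FRET substrate fluorescence after 2 h at room temperature, following 16 h exposure of VDR-bla cells to test compound plus 3 nM (final) 1alpha,25-dihydroxyvitamin D3 agonist at 37C.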

[19] = qHTS assay for small molecule agonists of the antioxidant response element (ARE) signaling pathway (AID 743202; active = well fitted activation curve with a large enough effect in the signal ratio in the repeat runs, not every such curve was filed as active; the % refers to the signal ratio; also: potency is read from the fitted curve at half-maximal effect)
In short: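 Compounds delivered in DMSO to ARE-bla HepG2 cells (2,000 cells/well, pre-incubated 5 h) and left 16 h at 37 C. LiveBLAzer B/G FRET substrate then added for 2 h at RT before fluorescence reading.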

[20] = target: Bile acid receptor (Homo sapiens) (UniProt Q96RI1); experiment: qHTS assay to identify small molecule antagonists of the farnesoid-X-receptor (FXR) signaling pathway (AID 743217; active = well fitted inhibition curve with a large enough effect in the signal ratio in the repeat runs, not every such curve was filed as active; the % refers to the signal ratio)
In short: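 GeneBLAzer FXR-UAS-bla HEK 293T, CDCA-stimulated (50 uM final). Compound treatment 16 h, 37 °C. Detection: beta-lactamase cleavage of B/G FRET substrate, fluorescence.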

SMILES: CN1[C@@H]2CC[C@H]1CC(NC(=O)n1c(=O)[nH]c3ccccc31)C2 (some centres undefined)
- Potency [1]: inactive
- Potency [2]: inactive
- Potency [3]: inactive
- outcome [4]: inactive
- outcome [5]: inactive
- Potency [6]: inactive
- outcome [7]: inactive
- outcome [8]: inactive
- outcome [9]: inactive
- Potency [10]: inactive
- outcome [11]: inactive
- Potency [12]: inactive
- outcome [13]: inactive
- outcome [14]: inactive
- outcome [15]: inactive
- Potency [16]: inactive
- outcome [17]: inactive
- outcome [18]: inactive

SMILES: NCCNC(=O)c1ccc(Cl)cn1
- Potency [1]: inactive
- Potency [2]: inactive
- Potency [3]: inactive
- outcome [4]: inactive
- outcome [5]: inactive
- Potency [6]: inactive
- Potency [19]: inactive
- outcome [7]: inactive
- outcome [8]: inactive
- outcome [9]: inactive
- Potency [10]: inactive
- Potency [12]: inactive
- outcome [14]: inactive
- Potency [16]: inactive
- outcome [17]: inactive
- outcome [18]: inactive

SMILES: CCCC=O
- Potency [1]: inactive
- Potency [2]: inactive
- Potency [3]: inactive
- outcome [4]: inactive
- outcome [5]: inactive
- Potency [6]: inactive
- Potency [19]: inactive
- outcome [7]: inactive
- outcome [8]: inactive
- outcome [9]: inactive
- Potency [10]: inactive
- outcome [11]: inactive
- outcome [13]: inactive
- outcome [14]: inactive
- Potency [16]: inactive
- outcome [17]: inactive

SMILES: O=C(O)c1ccc[n+]([O-])c1
- Potency [1]: inactive
- Potency [2]: inactive
- Potency [3]: inactive
- outcome [4]: inactive
- outcome [5]: inactive
- Potency [6]: inactive
- Potency [19]: inactive
- outcome [7]: inactive
- outcome [8]: inactive
- outcome [9]: inactive
- Potency [10]: inactive
- outcome [11]: inactive
- Potency [12]: inactive
- outcome [13]: inactive
- Potency [16]: inactive
- outcome [17]: inactive
- outcome [18]: inactive

SMILES: FC(F)(F)C(F)(F)C(F)(F)C(F)(F)C(F)(F)C(F)(F)C(F)(F)C(F)(F)C(F)(F)C(F)(F)F
- activity change, negative = cytotoxicity [1]: 5.22% [at 8.47 µM]
- activation [2]: 0.197% [at 8.47 µM]
- viability change, negative = cytotoxic [3]: 24.8% [at 8.47 µM]
- activation [4]: -0.797% [at 7.08 µM]
- ratio activity, negative = inhibition [5]: -8.26% [at 5.95 µM]
- activity change, negative = cytotoxicity [6]: 1.8% [at 5.95 µM]
- activation [19]: 0.659% [at 8.36 µM]
- viability change, negative = cytotoxic [7]: 0.46% [at 8.36 µM]
- activity change, negative = cytotoxicity [8]: 3.17% [at 5.95 µM]
- activation [9]: 2.05% [at 5.95 µM]
- activity change, negative = cytotoxicity [10]: 5.8% [at 5.95 µM]
- viability change, negative = cytotoxic [12]: -11.7% [at 6.26 µM]
- viability change, negative = cytotoxic [14]: 1.72% [at 5.95 µM]
- activity change, negative = cytotoxicity [16]: 9.95% [at 5.95 µM]
- activation [17]: 0.833% [at 6.01 µM]
- activity change, negative = inhibition [18]: -8.47% [at 6.95 µM]

SMILES: CCCCCCCCCCCCCCCCCC(=O)OCCCCCCCCCCCCCC(C)C
- Potency [1]: inactive
- Potency [2]: inactive
- Potency [3]: inactive
- outcome [4]: inactive
- outcome [5]: inactive
- Potency [6]: inactive
- Potency [19]: inactive
- outcome [7]: inactive
- outcome [8]: inactive
- outcome [9]: inactive
- Potency [10]: inactive
- outcome [11]: inactive
- Potency [12]: inactive
- outcome [13]: inactive
- outcome [14]: inactive
- Potency [16]: inactive
- outcome [18]: inactive

SMILES: NC(=O)c1c(Cl)cccc1Cl
- Potency [1]: inactive
- Potency [2]: inactive
- Potency [3]: inactive
- outcome [4]: inactive
- outcome [5]: inactive
- Potency [6]: inactive
- Potency [19]: inactive
- outcome [7]: inactive
- outcome [8]: inactive
- outcome [9]: inactive
- Potency [10]: inactive
- outcome [11]: inactive
- Potency [12]: inactive
- outcome [13]: inactive
- outcome [20]: inactive
- outcome [14]: inactive
- outcome [15]: inactive
- Potency [16]: inactive
- outcome [18]: inactive

SMILES: CC(C)c1ccc2oc3nc(N)c(C(=O)O)cc3c(=O)c2c1
- Potency [1]: inactive
- Potency [2]: 0.841 µM (active)
- Potency [3]: inactive
- outcome [4]: inactive
- outcome [5]: inactive
- Potency [6]: inactive
- Potency [19]: 23.7 µM (active)
- outcome [7]: inactive
- outcome [8]: inactive
- outcome [9]: inactive
- Potency [10]: inactive
- Potency [12]: inactive
- outcome [14]: inactive
- Potency [16]: inactive
- outcome [18]: inactive
